# Measured values as given in PubChem BioAssay AID740 (SRMLSC, 2007).
# Hit rate of the full screen: of about 96,000 compounds, about 65 (0.07%) were called active. Rule as the data show it: active = inhibition above about 25%; inactive = the rest. Shown is part of a subset that was picked to be rich in actives.
# Test: unspecified inhibition readout at 50 µM (AID 740)
# Settings: unspecified screen; stronger effect = higher value
row,SMILES,inhibition
1,CS(=O)(=O)c1nc(-c2cccs2)cc(C(F)(F)F)n1,26.1% (active)
2,CC(=O)N=C1SC2CS(=O)(=O)CC2N1c1c(Cl)cccc1Cl (stereo unspecified),0.54% (inactive)
3,O=C(Nc1ccccc1-c1ccccc1)c1ccco1,0.36% (inactive)
4,COc1ccc(C(=O)CSc2nc(C)cc(=O)[nH]2)cc1,inactive
5,CN1CCN(S(=O)(=O)c2ccc(NC(=O)Cc3cccs3)cc2)CC1,inactive
6,Oc1ccc2oc3c(c2c1)CCCC3,inactive
7,c1ccc(OCc2nnc3sc(C4COc5ccccc5O4)nn23)cc1 (stereo unspecified),inactive
8,COc1cc2[nH]c(=O)n(CCC(=O)NC3CCCC3)c(=O)c2cc1OC,0.82% (inactive)
9,CCS(=O)(=O)c1ccc2oc(SCC(=O)NCCC3=CCCCC3)nc2c1,10.4% (inactive)
10,CN1c2ccsc2C(O)=C(C(=S)Nc2ccccc2)S1(=O)=O,64.3% (active)
11,CNC(=O)c1ccc(Oc2ccc(C(=O)NC)cc2)cc1,0.48% (inactive)
12,Cc1nc(SCC(=O)c2ccccc2)n[nH]1,0.25% (inactive)
13,Nc1nc(SCc2ccccc2)[nH]c(=O)c1-c1ccccc1,inactive
14,CSc1nnc(-c2ccc(Cl)cc2Cl)o1,7.66% (inactive)
15,CCC(CC)c1nnc(NC(=O)CN2C(=O)C3C4C=CC(C4)C3C2=O)s1 (stereo unspecified),inactive
16,COc1cccc(CNC(=O)CCS(=O)(=O)c2cccc3nsnc23)c1,0.1% (inactive)
17,O=C(CC(c1ccccc1)c1ccccc1)Nc1ccc(Cl)cn1,inactive
18,COc1ccc(Br)cc1C(=O)Nc1ccc(N2CCN(S(C)(=O)=O)CC2)cc1,0.77% (inactive)
19,CCOC(=O)/C=C1\SCC(=O)N1CC(=O)NC(C)C,0.15% (inactive)
20,COc1ccc(-c2cc(C(F)(F)F)nc(SCCC(=O)Nc3cc(C)on3)n2)cc1,inactive
21,OC(CN1CCOCC1)Cn1c(-c2cccc(Cl)c2)nc2ccccc21 (stereo unspecified),1.12% (inactive)
22,CCCCCC(O)CCc1n[nH]c(=S)n1-c1ccccc1 (stereo unspecified),inactive

row,SMILES,inhibition
1,CCOC(=O)c1cnn(-c2ccccc2)c1-n1cccc1C(=O)C(=O)Nc1ccccc1,inactive
2,O=C(C1CCN(C2CC(=O)N(c3cccc(Cl)c3)C2=O)CC1)N1CCCC1 (stereo unspecified),0.33% (inactive)
3,NC(=O)C1(N2CCCCC2)CCN(C(=O)CSc2nc(C(F)(F)F)cc(=O)[nH]2)CC1,1.15% (inactive)
4,COc1cccc(NS(=O)(=O)c2ccc3[nH]cc(C(=O)NCCC(C)C)c(=O)c3c2)c1,1.2% (inactive)
5,Cc1c(NC(=O)c2cccc(F)c2)c(=O)n(-c2ccccc2)n1C,inactive
6,CC(C)c1ccc(C2NC(=O)NC3=C2CCc2ccccc23)cc1 (stereo unspecified),5.37% (inactive)
7,CC(C)(C)OC(=O)NCCc1nnc(SCc2ccc(Cl)cc2)o1,26.6% (active)
8,CCN(CC)c1ccc(NC(=O)c2cc(Cl)ccc2OC)cc1,inactive
9,COCCNC(=O)C(c1ccccc1)N(CCOC)C(=O)Cn1nnc2ccccc21 (stereo unspecified),37.1% (active)
10,O=C(c1ccco1)N1N=C(c2cccs2)CC1c1ccc(F)cc1 (stereo unspecified),6.17% (inactive)
11,COc1ccc([C@H]2[C@H](C(=O)C(C)(C)C)N3N=Cc4ccccc4C3[C@]23N=C(c2ccccc2)OC3=O)cc1 (stereo partly specified),inactive
12,CC1(C)Cc2c(c(N3CCOCC3)nc3sc4c(NN)ncnc4c23)CS1,27.3% (active)
13,Cc1nc2ccc(NC(=O)C3CCN(S(=O)(=O)c4cccs4)CC3)cc2s1,30.7% (active)
14,O=C1NC2=C(C(=O)c3ccccc32)C(c2ccccc2)N1 (stereo unspecified),0.35% (inactive)
15,CC1CCCN(c2ccc(C(=O)NCc3cccs3)cn2)C1 (stereo unspecified),0.47% (inactive)
16,O=C1CSC(=S)N1c1cccnc1,inactive
17,CC(=O)Nc1cc(-c2nn(C)c(=O)c3ccccc23)ccc1N1CCCCC1,inactive
18,CC(NC(=O)c1ccc(NS(C)(=O)=O)cc1)c1ccccc1 (stereo unspecified),1.26% (inactive)
19,Cc1cc(=O)n2c(-c3ccccc3C)n[nH]c2n1,0.44% (inactive)
20,O=C(Nc1ccccc1)N1CCn2c1nc1ccccc12,1.31% (inactive)
21,COc1cccc(C2=NOC(C(=O)Nc3cc(C)nn3-c3ccccc3)C2)c1OC (stereo unspecified),inactive
22,CC(C)(C)c1ccc(OCCN2CCCC2)cc1,inactive

row,SMILES,inhibition
1,Cc1nnc(SCC(=O)N2c3ccccc3Sc3ccccc32)n1N,0.91% (inactive)
2,CNS(=O)(=O)c1cccc(C(=O)Nc2cccc(Cl)c2)c1,inactive
3,CCN(CC)CCNc1ncnc2c1sc1nc(N3CCOCC3)c3c(c12)CC(C)(C)SC3,inactive
4,COC(=O)c1ccc2ccn(CC(=O)NC(C)C)c2c1,inactive
5,Cc1cccc(NC(=O)Cc2cccs2)n1,0.37% (inactive)
6,Nc1nc(-c2ccco2)nn1C(=O)c1ccc(Cl)cc1,0.07% (inactive)
7,CC(C)(C)OC(=O)NCCc1nnc(SCc2ccc(Cl)cc2Cl)o1,4.81% (inactive)
8,O=c1c2ccccc2nc2c3ccccc3c(NCc3ccco3)nn12,0.85% (inactive)
9,COc1ccc(OC)c(C2=NOC(C(=O)Nc3cc(C)nn3-c3ccccc3)C2)c1 (stereo unspecified),48.2% (active)
10,O=C(Nc1ccc2nc3n(c(=O)c2c1)CCCCC3)c1ccccn1,2.45% (inactive)
11,Cc1cc(C)n(S(=O)(=O)Cc2ccccc2)n1,0.57% (inactive)
12,O=C1NCCCc2c1oc1ccc(O)cc21,38.5% (active)
13,Cc1c(NC(=O)c2c(F)c(F)c(F)c(F)c2F)c(=O)n(-c2ccccc2)n1C,0.88% (inactive)
14,O=c1[nH]c2cccnc2n1Cc1ccccc1,88.8% (active)
15,Cc1noc(C)c1CSc1nc2sc(C)c(C)c2c(=O)n1C1CCCC1,25.2% (active)
16,COc1ccc(C(=O)C(CN2CCCC2)c2ccccc2)cc1 (stereo unspecified),8.35% (inactive)
17,Cc1cc(NC(=O)c2noc3c2CCc2ccccc2-3)no1,inactive
18,O=C(c1cnn2c(C(F)(F)F)cc(-c3ccc(Br)cc3)nc12)N1CCOCC1,1.01% (inactive)
19,COC(=O)Cn1cc(C(=O)OC)c2ccccc21,inactive
20,COc1ccc(OC)c(-n2c(SCC(=O)Nc3cc(C)on3)nnc2-c2c[nH]c3ccccc23)c1,25.7% (active)
21,Cc1ccc2c(C)c(C(=O)Nc3cccnc3)oc2c1,90.2% (active)
22,Cc1sc2nc3c4ccccc4c(NCc4ccco4)nn3c(=O)c2c1C,26.7% (active)
